Results from ChEMBL document CHEMBL4513146, “CO-ADD screening of Karazin Kharkiv National University (Ukraine) compounds”.
Entries with a potency or affinity are not part of this list.

Experiments:
Klebsiella pneumoniae = conditions: Concentration 32 ug.mL-1;; ASSAY_TEST Inhibition of Bacterial Growth; detection method Absorption (OD600); MEDIA CAMHB; plate type 384well; NBS; CORNING #3640; time 18 hr
Candida albicans = conditions: Concentration 32 ug.mL-1; ASSAY_TEST Inhibition of Fungal Growth; detection method Absorption (OD530)
Cryptococcus neoformans = conditions: Concentration 32 ug.mL-1; ASSAY_TEST Inhibition of Fungal Growth; detection method Resazurin; Absorption (OD600-OD570); plate type 384well; NBS; CORNING #3640

| SMILES | Inhibition (Klebsiella pneumoniae) | Inhibition (Candida albicans) | Inhibition (Cryptococcus neoformans) |
| --- | --- | --- | --- |
| O=c1n(Cc2cccc(Cl)c2)nc2ccc(-c3ccccc3)nn12 | 19.54% | 2.36% | -20.37% |
| CCCCOc1ccc(-c2cc3c4nnc(SCC(=O)Nc5ccc(CC)cc5)n4ccn3n2)cc1 | 9.73% | 2.18% | -11.7% |
| O=C(CSc1nnc2c3cc(-c4ccc(F)cc4)nn3ccn12)NCc1ccccc1 | 0.49% | 0.97% | -18.29% |
| COc1ccc(NC(=O)Cn2c(=O)c3nnc(C(C)C)n3c3ccccc32)cc1 | 10.47% | 4.15% | -13.18% |
| N#CCn1nc2n(Cc3ccccc3)c(=O)c3ccccc3n2c1=O | 8.96% | -1.85% | -7.48% |
| Cc1nnc2ccc(S(=O)(=O)N(Cc3ccccc3)c3cccc(F)c3)cn12 | 4.18% | 2.53% | -9.94% |
| O=C(Cn1nc2c(Sc3ccccc3)nccn2c1=O)Nc1cc(F)ccc1F | -2.16% | 0.26% | -12.37% |
| CCc1ccc(N(Cc2ccccc2)S(=O)(=O)c2cccn3c(C)nnc23)cc1 | 5.96% | -1.36% | -9.98% |
| COc1ccccc1-n1ccn2c(SCC(=O)N3CCN(c4ccccc4F)CC3)nnc2c1=O | 14.09% | 3.15% | -10.82% |
| COc1ccc(-c2cc3c4nn(CC(=O)Nc5cc(C)cc(C)c5)c(=O)n4ccn3n2)cc1 | 9.4% | 2.5% | -4.71% |
| O=c1n(Cc2nc(-c3ccc(F)cc3)no2)nc2ccc(-c3ccccc3)nn12 | 18.38% | -1.53% | -18.94% |
| Cc1ccccc1NC(=O)Cn1nc2c(SC3CCCCC3)nccn2c1=O | 5.55% | -0.37% | -26.02% |
| Cc1ccc(C)c(CN(c2cccc(Cl)c2)S(=O)(=O)c2cccn3c(C)nnc23)c1 | 5.81% | 2.43% | -8.33% |
| O=C(Cn1nc2c(N3CCSCC3)nc3ccccc3n2c1=O)NCc1ccccc1 | 13.9% | 0.65% | -23.77% |
| CCC(Sc1nnc2c(=O)n(-c3cccc(OC)c3)ccn12)C(=O)Nc1ccccc1C (centres undefined) | 4.33% | 0.82% | -7.71% |
| COc1ccc2[nH]cc(C(=O)CSc3nnc4c(=O)n(-c5ccc(F)cc5)ccn34)c2c1 | 12.89% | 3.24% | -7.69% |
| Cc1nnc2c(=O)n(CC(=O)Nc3ccccc3Cl)c3ccccc3n12 | 0.78% | 1.36% | -5.67% |
| Cc1nnc2c(=O)n(CC(=O)Nc3cccc(Br)c3)c3ccccc3n12 | 7.61% | -0.15% | -11.02% |
| O=C(Cn1nc2c(N3CCOCC3)nc3ccccc3n2c1=O)Nc1ccccc1Br | 11.27% | 1.17% | -27.52% |
| COc1ccc(Cn2nc3ccc(-c4ccc(Cl)cc4)nn3c2=O)cc1F | 16.23% | 0.27% | -15.51% |
| O=C(CSc1nnc2c(=O)n(-c3ccccc3)ccn12)c1c[nH]c2ccccc12 | 19.5% | 3.09% | -9.19% |
| CCCc1nnc2c(=O)n(CC(=O)Nc3ccc(Br)cc3F)c3ccccc3n12 | -10.52% | 6.6% | -24.08% |
| Cc1ccc(NC(=O)Cn2nc3c(SC4CCCCC4)nccn3c2=O)cc1 | 5.75% | -2.16% | -28.82% |
| COc1ccc(-c2cc3c4nnc(SCC(=O)Nc5cccc(Cl)c5C)n4ccn3n2)cc1 | -3.16% | 6.33% | -18.63% |
| Cn1c(=O)c2ccc(C(=O)NC3CCCCC3)cc2n2c(=O)n(Cc3cccc(C(F)(F)F)c3)nc12 | 16.04% | 1.42% | -24.7% |
| CC(C)NC(=O)Cn1nc2nc(Nc3ccc(F)cc3)ccn2c1=O | 12.23% | 2.08% | -10.27% |
| O=S(=O)(c1ccc2nncn2c1)N(Cc1cccc(F)c1)c1ccc2c(c1)OCCO2 | 10.4% | 1.26% | -5.06% |
| COc1cccc(CNC(=O)CSc2nnc3c(=O)n(-c4ccc(C)c(C)c4)ccn23)c1OC | 8.73% | 0.37% | -5.22% |
